Reference: PubChem BioAssay (EPA / NIEHS)
Records with an inconclusive call do not appear. More than one record can exist for a structure, and the calls need not agree. Calls of active or inactive are those of the source. How the source made its calls, unless noted: active means hit-call score of the fitted dose curve at least 0.9, where 1 is the maximum; inactive means score below 0.9.

Tests used:
[1] = CCTE_Mundy_HCI_Cortical_Synap_Neur_Matur_SynapseCount: CCTE's Synaptogenesis and Neurite Maturation Assay in rat cortical cells for Synapse Count, Mundy Lab (AID 2284218)
Procedure, shortened: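 Rat primary cortical cultures, AraC at DIV 5, chemical dosing DIV 7 to DIV 12 (288.33 h). Fixed cells stained for MAP2, synaptophysin and Hoechst; synapses per neuron counted by high-content imaging, loss of signal versus DMSO.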

[2] = CCTE_Mundy_HCI_Cortical_Synap_Neur_Matur_NeuriteCount: CCTE's Synaptogenesis and Neurite Maturation Assay in rat cortical cells for Neurite Count, Mundy Lab (AID 2284222)
Procedure, shortened: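 In this multiplexed morphology readout, rat primary cortical neurons are fixed at DIV 12 following dosing at DIV 7 and stained for MAP2, synaptophysin and nuclei. High-content image analysis yields neurite count.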

[3] = CCTE_Mundy_HCI_Cortical_Synap_Neur_Matur_CellBodySpotCount: CCTE's Synaptogenesis and Neurite Maturation Assay in rat cortical cells for Cell Body Spot Count, Mundy Lab (AID 2284223)
Procedure, shortened: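 Primary rat cortical cultures, AraC added at DIV 5; dosed DIV 7 through DIV 12 […]. Fixed, stained for MAP2 and synaptophysin with Hoechst; cell body-associated synaptophysin puncta per neuron counted by high-content imaging, loss vs DMSO.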

[4] = TAMU_HCS_1.5hr_SingleDonor1434_Cytotoxicity: Cytotoxicity Assessment using High-content Screening (HCS) Fluorescent Imaging for the Texas A&M University (TAMU) 1.5-hr Human Induced Pluripotent Stem Cell (iPSC)-derived Cardiotoxicity Assay (AID 2284234; active means hit-call score of the fitted dose curve at least 0.9, where 1 is the maximum)
Procedure, shortened: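 Human iPSC-derived cardiomyocytes dosed at 0.2, 1, 10, 100 uM final (0.5% DMSO) for 90 min at 37 C. Hoechst 33342-stained nuclei counted by 10x high-content imaging; POD is EC10, a 10% drop in total cell count versus DMSO.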

[5] = CCTE_Mundy_HCI_hNP1_Pro_ResponderAvgInten: CCTE's Proliferation Assay in human neuroprogenitor cells, Mundy Lab (AID 2284224; active means hit-call score of the fitted dose curve at least 0.9, where 1 is the maximum;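 further: human neural progenitor cells hNP1 derived from WA09 embryonic stem cells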)
Procedure, shortened: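 Proliferation was scored as BrdU labelling intensity in human neural progenitors derived from WA09 embryonic cells, measured 26.25 hours after chemical dosing. Activity was fitted relative to DMSO.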

[6] = UKN2_HCS_IMR90_cell_viability: Viability Assessment in the University of Konstanz (UKN) Leist Lab Neural Crest Cell Migration Assay in human induced IMR90 Pluripotent Stem Cells (UKN2) (AID 2284233);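 further: viability of neural crest cells differentiated from IMR90 iPSC measured by calcein-AM fluorescence imaging; cells exposed to compound for 24 h after a 24 h migration phase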
Procedure, shortened: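 Human IMR90-derived neural crest cells were allowed to migrate for 24 h into a cell-free zone, then exposed to test chemicals for 24 h. Calcein-AM and Hoechst staining with high-content imaging gave viability, analysed against DMSO baseline.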

[7] = CCTE_Mundy_HCI_Cortical_NOG_NeuronCount: CCTE's Neurite Outgrowth Assay in rat cortical cells for Neuron Count, Mundy Lab (AID 2284236; active means hit-call score of the fitted dose curve at least 0.9, where 1 is the maximum;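 further: neurons counted by imaging betaIII-tubulin and Hoechst stained cortical cells; cells exposed to compound for about 48 hours before fixation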)
Procedure, shortened: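 Read-out: neuron number by high-content imaging of betaIII-tubulin (Alexa Fluor-488) and Hoechst-labelled rat primary cortical cells.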

[8] = BSK_BT_PBMCCytotoxicity: PBMC Cytotoxicity Assessment in the BioMAP Diversity Plus: BT Assay (AID 2284225); conditions: primary human B cells with PBMC;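 further: PBMC viability measured by Alamar Blue dye reduction fluorescence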
Procedure, shortened: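 PBMC (75,000/well) pretreated with compound 1 h, then activated with SEB and TSST-1 (20 ng/mL each final), incubated 90 h; Alamar Blue added 6 h, fluorescence read at 546/580 nm. Fitted relative to DMSO.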

[9] = read-out: Secreted IgG (sIgG), gene 3500; assay: BSK_BT_sIgG: BioMAP Diversity Plus: BT Assay for Secreted IgG (sIgG) Biomarker Activity (AID 2284226); conditions: primary human B cells with PBMC
Procedure, shortened: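 Human B cell plus PBMC co-culture; secreted IgG measured by ELISA 24 h after chemical dosing. Response fitted in positive direction relative to DMSO baseline.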

[10] = BSK_BT_Bcell_Proliferation: Viability Assessment in the BioMAP Diversity Plus: BT Assay for B cell Proliferation (AID 2284227); conditions: primary human B cells with PBMC
Procedure, shortened: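 Using a human primary B cell–PBMC co-culture, the assay measures total protein by sulforhodamine B absorbance as a gauge of proliferation after 72 h. Analysis followed the positive fitting direction with DMSO as baseline.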

[11] = read-out: Interleukin 6 (IL6), IL6 (gene 3569); assay: BSK_BT_xIL6: BioMAP Diversity Plus: BT Assay for Interleukin 6 (IL6) Biomarker Activity (AID 2284228); conditions: primary human B cells with PBMC
Procedure, shortened: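 Human B cell/PBMC co-culture; secreted IL-6 quantified by Luminex xMAP 24 h after chemical dosing, fitted relative to DMSO. Parallel PBMC viability by Alamar Blue after 1 h pretreatment, 20 ng/mL SEB and TSST-1, 90 h incubation.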

[12] = read-out: Interleukin 17A (IL17A), IL17A (gene 3605); assay: BSK_BT_xIL17A: BioMAP Diversity Plus: BT Assay for Interleukin 17A (IL17A) Biomarker Activity (AID 2284229); conditions: primary human B cells with PBMC
Procedure, shortened: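 Co-culture of human B cells and PBMC, dosed for 24 h in 96-well format. Secreted IL-17A measured with Luminex xMAP; gain-direction fitting against DMSO as baseline.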

[13] = read-out: Tumor necrosis factor (Homo sapiens) (UniProt P01375); assay: BSK_BT_xTNFa: BioMAP Diversity Plus: BT Assay for Tumor necrosis factor alpha (TNF-alpha) Biomarker Activity (AID 2284230); conditions: primary human B cells with PBMC
Procedure, shortened: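 Endpoint derived in the positive direction versus DMSO vehicle. Cells: B cells together with PBMC, exposed 24 h before TNF-alpha in the medium was read on the Luminex xMAP platform.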

[14] = read-out: Vascular cell adhesion molecule 1 (VCAM1), VCAM1 (gene 7412); assay: BSK_MyoF_VCAM1: BioMAP Diversity Plus: MyoF Assay for Vascular cell adhesion molecule 1 (VCAM1) Biomarker Activity (AID 2284231); conditions: primary human lung fibroblasts
Procedure, shortened: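 Primary human lung fibroblasts (BioMAP MyoF system) dosed with chemical, VCAM-1 measured by ELISA 24 hours later. Fitted in the positive direction against DMSO; parallel SRB staining assessed cytotoxicity.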

[15] = read-out: Collagen I, COL1A1 (gene 1277); assay: BSK_MyoF_CollagenI: BioMAP Diversity Plus: MyoF Assay for Collagen I Biomarker Activity (AID 2284238); conditions: primary human lung fibroblasts
Procedure, shortened: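 Primary human lung fibroblasts (MyoF system) treated 24 h; Collagen I quantified by ELISA and fitted in positive direction against DMSO. Parallel SRB total-protein staining assessed overt cytotoxicity.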

[16] = UKN4_HCS_LUHMES_cell_viability: Viability Assessment in the University of Konstanz (UKN) Leist Lab Neurite Outgrowth Assay in human LUHMES cells (UKN4) (AID 2284232)
Procedure, shortened: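 LUHMES precursors differentiated 2 days, replated at 30000 cells/well without cAMP/GDNF, then compound-treated 24 h. Viability from Hoechst H-33342 and calcein-AM live staining (30 min) by high-content fluorescence imaging; bidirectional fit versus DMSO.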

[17] = CCTE_Mundy_HCI_hN2_NOG_NeuriteCount: CCTE's Neurite Outgrowth Assay in human hN2 cells for Neurite Count, Mundy Lab (AID 2284219; active means hit-call score of the fitted dose curve at least 0.9, where 1 is the maximum)
Procedure, shortened: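 In this morphology assay, hNP1-derived neurons received test chemical 2 h post-plating and were fixed two days later in warm paraformaldehyde/sucrose containing Hoechst 33342. Neurites, labelled by rabbit anti-βIII-tubulin (1:800) and Alexa Fluor-488 (1:500), were counted automatically.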

[18] = CCTE_Mundy_HCI_hN2_NOG_NeuriteLength: CCTE's Neurite Outgrowth Assay in human hN2 cells for Neurite Length, Mundy Lab (AID 2284220; active means hit-call score of the fitted dose curve at least 0.9, where 1 is the maximum)
Procedure, shortened: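 Plate hNP1-derived neurons, then add chemical 2 h later as a 1/10 dilution. Stain with anti-βIII-tubulin then Alexa Fluor-488 secondary, and image automatically to measure neurite length.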

[19] = CCTE_Mundy_HCI_hN2_NOG_NeuronCount: CCTE's Neurite Outgrowth Assay in human hN2 cells for Neuron Count, Mundy Lab (AID 2284221; active means hit-call score of the fitted dose curve at least 0.9, where 1 is the maximum)
Procedure, shortened: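 Read-out is the number of betaIII-tubulin-positive neurons imaged by automated high-content analysis, with DMSO as negative control.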

[20] = TAMU_PeakParms_SingleDonor1434_QT: Texas A&M University (TAMU) 1.5-hr Human Induced Pluripotent Stem Cell (iPSC)-derived Cardiomyocytes Calcium (Ca+2) Flux Assay for Cardiotoxicity: QT (decay-rise ratio) (AID 2284235; active means hit-call score of the fitted dose curve at least 0.9, where 1 is the maximum)
Procedure, shortened: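 iPSC-derived cardiomyocytes (single donor 1434) dosed at 0.2, 1, 10, 100 uM final in 0.5% DMSO, 90 min at 37C. Ca2+ flux fluorescence decay/rise ratio; EC05 (5% increase versus DMSO) as POD, excluding beat-arrest and severe-notch data.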

Measured: AC50

Sequence of Tumor necrosis factor (Homo sapiens) (P01375 whole entry, looked up): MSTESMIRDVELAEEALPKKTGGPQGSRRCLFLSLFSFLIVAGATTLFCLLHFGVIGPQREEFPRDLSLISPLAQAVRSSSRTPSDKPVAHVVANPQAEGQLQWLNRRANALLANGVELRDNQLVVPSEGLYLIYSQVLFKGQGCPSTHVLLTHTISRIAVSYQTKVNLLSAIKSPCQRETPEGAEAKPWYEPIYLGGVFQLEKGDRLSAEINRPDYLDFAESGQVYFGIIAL

CNC(=O)Oc1cccc2ccccc12
inactive: [1] | [2] | [3] | [4]

C=C(C)CN(CC)c1c([N+](=O)[O-])cc(C(F)(F)F)cc1[N+](=O)[O-]
active: [1] 4.72 µM | [2] 7.75 µM | [3] 5.33 µM | [5] 19 µM | [6] 121 µM | [7] 50 µM

CS(=O)(=O)c1cc(C(F)(F)F)ccc1C(=O)c1cnoc1C1CC1
active: [7] 9.92 µM
inactive: [1] | [2] | [3] | [5] | [6]

CCNC(=O)NC(=O)C(C#N)=NOC
inactive: [2] | [3] | [7]
active: [1] 0.0179 µM

Cc1c(COC(=O)[C@@H]2[C@H](/C=C(\Cl)C(F)(F)F)C2(C)C)cccc1-c1ccccc1
active: [1] 3.14 µM | [2] 5.03 µM | [3] 3.12 µM | [5] 3.68 µM | [7] 21.2 µM
inactive: [6]

COC(=O)N(C(=O)N1CO[C@@]2(C(=O)OC)Cc3cc(Cl)ccc3C2=N1)c1ccc(OC(F)(F)F)cc1
active: [6] 33.1 µM
inactive: [1] | [2] | [3] | [5]

O=C(Nc1ccccc1-c1ccc(Cl)cc1)c1cccnc1Cl
inactive: [1] | [2] | [3] | [5] | [6] | [7]

COP(=O)(OC)O/C(C)=C/C(=O)N(C)C
inactive: [1] | [2] | [3] | [5]

CN/C(=N\[N+](=O)[O-])NCc1cnc(Cl)s1
inactive: [1] | [2] | [3] | [7]

COCC(C)N(C(=O)CCl)c1c(C)csc1C (configuration not stated)
inactive: [8] | [10] | [11] | [13]
active: [9] 13.5 µM | [12] 20 µM | [14] 20 µM | [15] 17.3 µM

CCSC(=O)N1CCCCCC1
inactive: [1] | [2] | [3] | [6] | [7]

COP(=S)(OC)SCn1nnc2ccccc2c1=O
active: [6] 32.2 µM
inactive: [1] | [2] | [3] | [16] | [7]

CCN(CC)c1nc(C)cc(OP(=S)(OC)OC)n1
active: [17] 72.4 µM | [18] 60.7 µM | [19] 50 µM | [5] 89.2 µM | [7] 80.8 µM
inactive: [1] | [2] | [3]

O=C1C2CC=CCC2C(=O)N1SC(Cl)(Cl)Cl (configuration not stated)
active: [4] 84.7 µM
inactive: [20]

CC(C)(C)C(=O)C(Oc1ccc(Cl)cc1)n1cncn1 (configuration not stated)
inactive: [3] | [6] | [7]
active: [1] 6.09 µM | [2] 12.8 µM

CO/N=C(/C1=NOCCO1)c1ccccc1Oc1ncnc(Oc2ccccc2Cl)c1F
inactive: [5] | [6]
active: [1] 2.75 µM | [2] 3.45 µM | [3] 3.26 µM | [7] 10.9 µM

CC1(C)C(C=C(Cl)Cl)C1C(=O)OC(C#N)c1cccc(Oc2ccccc2)c1 (configuration not stated)
inactive: [1] | [2] | [3]

CS(=O)(=O)c1ccc(C(=O)C2C(=O)CCCC2=O)c([N+](=O)[O-])c1
inactive: [1] | [2] | [3] | [6]

CCOP(=O)(OCC)Oc1nc(Cl)c(Cl)cc1Cl
inactive: [1] | [2] | [3] | [5] | [7]
active: [17] 50 µM | [18] 38.4 µM | [19] 50 µM | [5] 73.7 µM | [16] 65.1 µM | [6] 3.19 µM

N#CN=C1SCCN1Cc1ccc(Cl)nc1
inactive: [1] | [2] | [3] | [5]
